Source: PubChem BioAssay (National Center for Advancing Translational Sciences (NCATS))
This excerpt belongs to a sample that is enriched for hits.
CHX counter: counter-screen hit for Shiga toxin inhibitors, cycloheximide; AID 2314; cell reporter, cycloheximide protein synthesis inhibition counterscreen; hit rate 12% among 300,000; max response, %; in the data active = max response mostly above about 13%, no sharp cut-off; inactive = mostly below about 14%; note: read at 38.3 µM for the half of the compounds with a filed dose
AmpC inh no detg: blocks E. coli AmpC beta-lactamase in detergent-free assay | AmpC nitrocefin hydrolysis, absorbance 480 nm, 0.0001% Triton | P00811 | hit rate 0.52% among 330,000 | Potency, µM (highest dose often 57.1 µM), hits mostly inhibitors; note: nearly all actives have a fitted effect of over 20% in size
Target sequence (P00811 whole entry, looked up): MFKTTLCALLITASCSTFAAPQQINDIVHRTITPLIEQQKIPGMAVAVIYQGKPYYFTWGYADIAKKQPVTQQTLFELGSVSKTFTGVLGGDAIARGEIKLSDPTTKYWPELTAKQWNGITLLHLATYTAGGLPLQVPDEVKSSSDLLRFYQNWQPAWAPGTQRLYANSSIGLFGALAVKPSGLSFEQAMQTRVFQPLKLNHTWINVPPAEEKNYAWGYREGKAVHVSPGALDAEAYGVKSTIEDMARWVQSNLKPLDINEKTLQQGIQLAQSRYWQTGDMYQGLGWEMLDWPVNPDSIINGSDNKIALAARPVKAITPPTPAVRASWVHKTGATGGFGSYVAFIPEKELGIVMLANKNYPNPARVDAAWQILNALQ
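AmpC (5.3 nM in the dispensed reagent) in 20 mM phosphate pH 7.0 with 0.01% (detergent screen) or 0.0001% Triton X-100 was preincubated with compounds for 15 min at room temperature. Nitrocefin was then added from an 800 uM solution, and hydrolysis was followed at 480 nm.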
Shiga inhibitor: blocks Shiga toxin action in Vero cells; hit rate 9.2% among 290,000; inhibition, % at 38.7 µM; Vero cells, Shiga toxin protein synthesis inhibition reporter; in the data active = inhibition mostly above about 28%, no sharp cut-off; inactive = mostly below about 43%
AmpC detergent: inhibitors of E. coli AmpC beta-lactamase with detergent; P00811; AmpC hydrolysis of nitrocefin, absorbance 480 nm, 0.01% Triton; Potency, µM (series often up to 114 µM), hits mostly inhibitors; hit rate 0.041% among 370,000; note: nearly all actives have a fitted effect of over 25% in size
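20 mM phosphate pH 7.0 + 0.01% (detergent screen) or 0.0001% Triton X-100; 5.3 nM AmpC reagent; cpd preinc 15 min RT; nitrocefin (800 uM stock) to start; A480 q20 s × 4 min; Activity was normalised to no-enzyme and no-compound control wells.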
NS1 function inh: blocks influenza NS1 protein function | Potency, µM (doses to about 46.1 µM) | hit rate 0.4% among 270,000 | AID 2326; calls by dose curve; note: actives are rising curves; nearly all actives have a fitted effect of over 50% in size
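S. cerevisiae expressing influenza A NS1, grown in glucose, washed, then diluted 1:100 into pH 6.0 -URA galactose medium with 23 nl compound. Growth recovery read as OD600; NS1-free strain serves as control.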
Of the large screens only hits and unclear results are named; the others gave an inactive call. Unless noted, calls come from the whole dose curve; as a rule, active = well fitted curve in the direction sought with a large enough effect; inconclusive = small, poorly fitted or top-dose-only effect, or another doubt; inactive = no such curve, though single readings can be large; an effect the other way counts as inactive or inconclusive.

CCN1CCN(CC(=O)N2N=C(c3cccs3)CC2c2ccc(OC)cc2)C(=O)C1=O (stereo unspecified)	none (no result: NS1 function inh)
COc1ccc(NC(=O)c2cc(-c3ccccc3)on2)cc1OC	AmpC detergent inconclusive (no result: Shiga inhibitor)
CCCCNC(=O)CCn1c(=O)c2cccn2c2cccnc21	none (no result: CHX counter, AmpC inh no detg, Shiga inhibitor, NS1 function inh)
O=C(Nc1nsc(-c2ccccc2)n1)c1ccc(F)cc1	CHX counter 32, Shiga inhibitor 74, AmpC detergent inconclusive (no result: NS1 function inh)
CCOC(=O)c1cc(C(C)(C)C)oc1CNC(=O)c1c(C)oc2c1CCCC2	Shiga inhibitor 73
O=C(NC(=S)N1CCCc2ccccc21)c1ccc(Br)cc1	CHX counter 21.8
CCCCCN1CN(S(=O)(=O)c2cccs2)c2nc3ccccc3nc21	CHX counter 16
COc1ccc(C2=C/C(=C\c3cccc(OC(C)=O)c3)C(=O)O2)cc1	CHX counter 24
O=C(c1cccs1)c1coc2ccc(O)cc12	CHX counter 75.4, Shiga inhibitor 81.3, AmpC detergent inconclusive
O=C(COc1ncnc2cc(Cl)ccc12)c1ccc2c(c1)OCCO2	CHX counter 29, Shiga inhibitor 74
COc1ccc(NC(=O)C(=O)NCCc2sc(-c3ccc(Cl)cc3)nc2C)cc1	none (no result: CHX counter, AmpC inh no detg, Shiga inhibitor, NS1 function inh)
CC(NC(=O)c1ccc(F)cc1Cl)C1CC2CCC1C2 (stereo unspecified)	none
CCc1cccc(CC)c1N(COC)C(=O)Cn1c(CC)nc2ccccc21	none (no result: CHX counter, AmpC inh no detg, Shiga inhibitor, NS1 function inh)
CCc1ccc(C(=O)/C=C/Nc2ccc(S(=O)(=O)Nc3onc(C)c3C)cc2)cc1	CHX counter 50, Shiga inhibitor 92
Cc1ccc2c(COC(=O)c3cnc(C)cn3)cc(=O)oc2c1	none
COc1cccc(CN(C)C(=O)Cc2c[nH]c3ccccc23)c1	CHX counter 20
O=C(CN1C(=O)c2ccccc2C1=O)Nc1cccc(S(=O)(=O)Nc2ccccc2Cl)c1	none
CN(C)S(=O)(=O)c1cccc(C(=O)NC2CCSc3ccccc32)c1 (stereo unspecified)	none
CCOC(=O)C1CCN(S(=O)(=O)c2cc(Br)cc3c2N(C(=O)CC)CC3)CC1	none (no result: CHX counter, AmpC inh no detg, Shiga inhibitor, NS1 function inh)
CCOC(=O)C1(Cc2cccc(Cl)c2)CCCN(C(=O)c2cc(CC)on2)C1 (stereo unspecified)	CHX counter 43, Shiga inhibitor 62
O=c1[nH]c(-c2ccccc2)nc2sc(-c3ccccc3)cc12	none
CCCSc1nc(C)c(C(C)=O)cc1C#N	none
COc1ccc(CC(=O)Nc2nc3ccccc3s2)cc1S(=O)(=O)N1CCOCC1	none
CC1=NN(c2ccccc2)C(=O)C1N=Nc1cccc(O)c1 (stereo unspecified)	CHX counter 43.5, Shiga inhibitor 86.3
Nc1c(-c2ccccn2)cnn1-c1nc(-c2ccc(F)cc2)cs1	CHX counter 44.5 (no result: NS1 function inh)
CNC(=O)c1ccc(-c2ccc(F)cc2)s1	AmpC detergent inconclusive
O=C(CNC(=O)c1cccc(F)c1)N/N=C/c1cc(Br)ccc1OCc1ccccc1	AmpC detergent inconclusive, NS1 function inh inconclusive
CC1CCCC2(C1)NC(=S)N(c1ccccc1)N2 (stereo unspecified)	CHX counter 28
O=C(N/N=C/c1ccncc1)c1cccc(NC(=O)c2ccc(Cl)cc2)c1	none
O=C(NCCc1ccccc1)c1ccc(NCC2CCCO2)c([N+](=O)[O-])c1 (stereo unspecified)	CHX counter 42.6, Shiga inhibitor 116.8 (no result: NS1 function inh)
CN(C)S(=O)(=O)c1ccc(C(=O)NCc2ccccc2)cc1	AmpC detergent inconclusive
CCC1CCCCN1C(=O)COC(=O)c1cc2ccccc2cc1O (stereo unspecified)	CHX counter 50, Shiga inhibitor 80
O=C(O)c1ccc(N2C(=O)CC(N3CCN(c4cccc(Cl)c4)CC3)C2=O)cc1 (stereo unspecified)	CHX counter 9.7 (no result: Shiga inhibitor)
CCOc1ccc(C(=O)N/N=C/c2ccccc2[N+](=O)[O-])cc1	CHX counter 73, Shiga inhibitor 102
Cc1ccc(OCCN2C(=O)c3ccccc3C2=O)c([N+](=O)[O-])c1	CHX counter 64, Shiga inhibitor 106
O=c1nc(N/N=C/C=C/c2ccccc2)cn[nH]1	CHX counter 37, Shiga inhibitor 67
CC(=O)c1ccc(N2CCN(C(=O)c3cccc(Oc4ccccc4)c3)CC2)cc1	CHX counter 35, AmpC detergent inconclusive (no result: NS1 function inh)
CC(OC(=O)c1ccccc1Nc1ccc(SC(F)F)cc1)C(N)=O (stereo unspecified)	none
Cn1c(=O)c2c(-c3ccccc3Br)n(CCc3ccccc3)cc2n(C)c1=O	none (no result: CHX counter, AmpC inh no detg, Shiga inhibitor, NS1 function inh)
Cn1ncc2c(Nc3ccc(Cl)cc3)ncnc21	CHX counter 32
CC(C)CNC(=O)COC(=O)c1c2c(nc3ccccc13)CCC2	none
O=C1CCCCC1C(=O)c1cn(-c2ccc(Cl)c(Cl)c2)nn1 (stereo unspecified)	AmpC detergent inconclusive (no result: NS1 function inh)
COc1cccc(OCc2cc(C(=O)N3CCC(C(O)C(C)C)CC3)no2)c1 (stereo unspecified)	none
COc1ccc(C(=O)CC(=O)c2ccccc2O)cc1OC	CHX counter 34, Shiga inhibitor 79
Clc1ccc2nc(N3CCN(c4ccccc4)CC3)sc2c1	CHX counter 37, Shiga inhibitor 135
O=C(c1ccc(F)cc1)c1ccc(N2CCCCC2)cc1	CHX counter 61, Shiga inhibitor 97
COC(=O)CSc1nnc([C@H](Cc2ccccc2)NC(=O)OC(C)(C)C)o1	none
O=C1C(NS(=O)(=O)c2ccccc2)=C(N2CCN(c3ccc(F)cc3)CC2)C(=O)c2ccccc21	none
Cc1ccc(NC(=O)COc2ccccc2C=O)cc1Cl	CHX counter 26
COc1ccc(C(=O)Nc2ccc(C(=O)Nc3cccc(C)c3)cc2)cc1	none
COc1ccc(-n2cnc3sccc3c2=O)cc1	none
CCOc1ccc(CN(C)C(=O)CN2C(=O)NC(c3ccccc3)(c3ccccc3)C2=O)cc1	none (no result: CHX counter, Shiga inhibitor, NS1 function inh)
CCCOC1CCCN(C(=O)CCc2nnc(CCCCc3ccccc3)o2)C1 (stereo unspecified)	CHX counter 34, Shiga inhibitor 41
CCOc1ccc(-n2ccn3c(CC(C)CC(=O)O)nnc3c2=O)cc1 (stereo unspecified)	none (no result: CHX counter, AmpC inh no detg, Shiga inhibitor, NS1 function inh)
CCCCCCCSc1nsc(N)n1	Shiga inhibitor 65
CCOC(=O)C(C#N)c1ccccn1 (stereo unspecified)	CHX counter 29.4, AmpC detergent inconclusive
C/C(=N\OCc1ccc(C#N)cc1)c1ccccc1	CHX counter 42.5, Shiga inhibitor 70.2 (no result: NS1 function inh)
Cc1cc(C)cc(-n2c(SCC(=O)NC3CCCCC3)nc3c([nH]c4ccccc43)c2=O)c1	none (no result: CHX counter, AmpC inh no detg, Shiga inhibitor, NS1 function inh)
Cc1ccc([N+](=O)[O-])cc1NC(=O)C1CCCC1	none
Cc1cc2ccccc2n1-c1ccc(C(=O)N2CCC(C(=O)NCc3ccccc3Cl)CC2)s1	none (no result: CHX counter, AmpC inh no detg, Shiga inhibitor, NS1 function inh)
CCc1c(C(=O)N/N=C/c2cn[nH]c2-c2ccc(F)cc2)csc1C	AmpC inh no detg 16µM, AmpC detergent inconclusive
O=C(NC(CC(=O)N1CCCC(C(F)(F)F)C1)c1ccccc1)c1ccccc1Cl (stereo unspecified)	none
C/C(=N/NC(=O)c1ccc(Br)o1)c1cccc(NC(=O)c2ccc(F)cc2)c1	CHX counter 49, Shiga inhibitor 120
O=c1[nH]cnc2sc(-c3ccccc3)cc12	CHX counter 55.9
O=C(NCc1cccnc1)Nc1ccc(Cl)cc1	CHX counter 17.9
CCCC(=O)Nc1ccc(C#Cc2ccccc2)cc1	CHX counter 51, Shiga inhibitor 115
CCCCc1nn2c(=O)cc(COC(=O)C3CCCCC3)nc2s1	none (no result: CHX counter, AmpC inh no detg, Shiga inhibitor, NS1 function inh)
